# Results filed as inconclusive are left out. Active and inactive are the calls of the source. Cut-off read from the data, not from the text of the source, unless noted: active = inhibition above about 80%; inactive = the rest.
# Columns and labels:
# [1] = viability loss in pontine glioma line – cell-based, SU-DIPG-XIII, MIPE5.0, CellTiter-Glo, qHTS, dose response (AID 1347064; cut-off not given, nearly all actives have AC50 up to about 23 µM;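 note: cells exposed to compound for 48 hours before the viability read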); details: CellTiter-Glo ATP luminescence
# [2] = viability loss in pontine glioma line – cell-based, SU-DIPG-XXV, MIPE5.0, CellTiter-Glo, qHTS, dose response (AID 1347065; cut-off not given, nearly all actives have AC50 up to about 26 µM;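 note: cells exposed to compound for 48 hours before ATP readout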); details: CellTiter-Glo ATP luminescence
# [3] = JHH-DIPG-1 glioma cell viability, MIPE5.0 library, CellTiter-Glo luminescence, qHTS (AID 1347067; cut-off not given, nearly all actives have AC50 up to about 26 µM;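 note: cells exposed to compound for 48 hours before readout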); details: JHH-DIPG-1 glioma viability, CellTiter-Glo ATP luminescence
# [4] = compounds altering HSF1 focus formation in cells – imaging, Selleck Cancer Library (AID 1347162; in the data active = plate-normalised HSF1 focus index below about 0.46); details: human cells, HSF1 nuclear foci imaging, at 10 µM; SSMD: measured here: HSF1 foci SSMD mean; cell count: measured here: cell number; plate-normalised HSF1 focus index: stronger effect = lower value
# [5] = growth inhibition of DIPG cells – cell-based, MIPE5.0 library, qHTS (AID 1347068; cut-off not given, nearly all actives have IC50 up to about 30 µM); details: SU-DIPG-XXV viability
# [6] = growth inhibition, single agent or in combination, cell-based, chromothripsis tumors, cisplatin or BGB combos (AID 1671449); details: LFS_MB_P medulloblastoma cells;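 note: cells exposed for 96 hours; 0% = vehicle DMSO and 100% = killing by high DMSO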
# [7] = growth inhibition, single agent and combos, cell-based, chromothripsis tumors, cisplatin or BGB combos (AID 1671450); details: HDN33 neuroblastoma cells, stronger effect = higher value;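 note: cells exposed to compound for four days; 0% = vehicle DMSO and 100% = cell killing by high DMSO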
# [8] = growth inhibition, single agents and combos, ICB984, cell-based, cisplatin or BGB combos, synergistic combos for chromothripsis tumors (AID 1671451; call rule not given here;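 note: cells exposed for 96 hours before readout; 0% = vehicle DMSO and 100% = killing by high DMSO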); details: ICB984 medulloblastoma cells, drug combinations, stronger effect = higher value
# [9] = growth inhibition, single agents and combos, LFS_MB_1R, cell-based, cisplatin or BGB combos, synergistic combos for chromothripsis tumors (AID 1671452); details: LFS_MB_1R medulloblastoma cells, stronger effect = higher value;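 note: cells exposed for 96 hours before readout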
# [10] = growth inhibition, single agents and combos, HTB85, cell-based, BGB or cisplatin IC20 combos, synergistic combos for chromothripsis tumors (AID 1671453); details: HTB85 osteosarcoma cells, drug combinations, stronger effect = higher value;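 note: cells exposed for 96 hours before readout; 0% = vehicle DMSO and 100% = high DMSO killing control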
# [11] = measured here: combination with BGB IC40, at 0.05 µM
smiles,measurement,setting,value
O=C(/C=C/C#Cc1cccc(NS(=O)(=O)c2ccccc2)c1)NO,AC50,[1],1.29 µM (active)
same,AC50,[2],1.82 µM (active)
same,AC50,[3],1.82 µM (active)
same,SSMD,[4],-2.13
same,cell count,[4],6610
same,plate-normalised HSF1 focus index,[4],0.874 (inactive)
O=c1[nH]c([C@@H]2CCCN2)nc2c1oc1ccc(Cl)cc12,AC50,[1],20.9 µM (active)
same,outcome,[5],inactive
same,inhibition,"[6]; at 0.5 µM, stronger effect = higher value",-0.05% (inactive)
same,inhibition,"[6]; measured here: combination with BGB IC20, at 0.005 µM",-31.4%
same,inhibition,"[6]; measured here: combination with BGB IC40, at 0.005 µM",94.4%
same,inhibition,[6]; [11],-14%
same,inhibition,"[6]; measured here: combination with cisplatin, at 0.5 µM, stronger effect = higher value",64.5%
same,inhibition,"[6]; measured here: combination with cisplatin, at 5 µM, stronger effect = higher value",-16.4%
same,inhibition,"[7]; BGB combo, at 5 µM",1.11%
same,inhibition,[7]; at 0.5 µM,-21.3% (inactive)
same,inhibition,"[7]; cisplatin combo, at 5 µM",-6.62%
same,inhibition,"[7]; measured here: with BGB IC20 combination, at 0.5 µM",-15.4%
same,inhibition,"[7]; measured here: with cisplatin IC20 combination, at 0.5 µM",-18.8%
same,inhibition,"[7]; single agent, at 5 µM",3.38%
same,inhibition,"[8]; BGB IC20 combo, at 0.005 µM",-39.5%
same,inhibition,"[8]; BGB IC40 combo, at 0.005 µM",-26.9%
same,inhibition,"[8]; BGB IC40 combo, at 0.05 µM",-16.5%
same,inhibition,[8]; at 0.5 µM,-16.4% (inactive)
same,inhibition,"[8]; cisplatin combo, at 0.05 µM",-22.5%
same,inhibition,"[8]; cisplatin combo, at 0.5 µM",-15.6%
same,inhibition,"[8]; cisplatin combo, at 5 µM",4.34%
same,inhibition,"[8]; measured here: 5 uM single agent, at 5 µM",-19.5%
same,inhibition,[9]; at 0.5 µM,-31% (inactive)
same,inhibition,[9]; [11],-29.1%
same,inhibition,"[9]; measured here: combination with cisplatin, at 0.5 µM",-68.3%
same,inhibition,"[9]; measured here: combination with cisplatin, at 5 µM",-10.2%
same,inhibition,[10]; at 0.5 µM,-12.9% (inactive)
same,inhibition,"[10]; measured here: with BGB IC20, at 0.5 µM",-9.31%
same,inhibition,"[10]; measured here: with BGB IC20, at 5 µM",-19.7%
same,inhibition,"[10]; measured here: with cisplatin IC20, at 0.5 µM",-5.61%
